Bioassay records deposited in PubChem BioAssay by National Center for Advancing Translational Sciences (NCATS).
PI5P4Ka inh: qHTS for Inhibitors of phosphatidylinositol 5-phosphate 4-kinase (PI5P4K); Phosphatidylinositol 5-phosphate 4-kinase type-2 alpha (Homo sapiens), P48426; max response, %; PI5P4Kalpha enzyme, ADP-Glo luminescence, 60 min; hits give low values; hit rate 1.2% among 330,000; active means max response of -50% or lower; inconclusive means between -30% and -50%; inactive means -30% or higher; further: value at the top dose of about 77 µM; on the % scale 0 is the no-effect control and ±100 the full control effect
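Human PI5P4Kalpha with substrate in 0.038 M HEPES pH 7.4, 0.28 mM EGTA, 0.1% CHAPS, 5% DMSO; reaction started with 5 microM ATP (final), 60 min at room temperature. ADP formed read by ADP-Glo luminescence.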
G9a block: qHTS Assay for Inhibitors of Histone Lysine Methyltransferase G9a | G9a H3K9 monomethylation, AlphaScreen, 2 h | Potency, µM (highest dose often 102 µM), for the others: at the highest dose activity, negative = inhibition, most hits filed as inhibitors | hit rate 8.8% among 350,000 | AID 504332, 2011; further: potency means the concentration at half of the fitted maximal effect; on the % scale 0 is the no-effect control and ±100 the full control effect; nearly all actives have a fitted effect of over 75% in size
Target sequence (Q96KQ7 913-1193 limits assumed): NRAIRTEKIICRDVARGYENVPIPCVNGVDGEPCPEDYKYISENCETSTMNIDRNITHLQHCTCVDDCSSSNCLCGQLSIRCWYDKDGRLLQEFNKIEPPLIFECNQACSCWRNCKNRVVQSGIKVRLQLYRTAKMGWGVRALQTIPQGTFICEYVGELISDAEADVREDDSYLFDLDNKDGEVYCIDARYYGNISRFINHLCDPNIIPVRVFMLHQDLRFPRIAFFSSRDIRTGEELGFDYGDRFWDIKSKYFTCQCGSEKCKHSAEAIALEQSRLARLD
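Methyltransferase reactions run at room temperature for 2 h (20 nM enzyme, 500 nM biotin-H3K9 peptide, 20 uM SAM) after a 15 min compound preincubation; product detected by AlphaScreen beads and anti-H3K9me1 antibody.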
PLK1 PBD block: qHTS for Inhibitors of PLK1-PDB (polo-like kinase 1 - polo-box domain): Primary Screen | Potency, µM, inactives show max response, negative = inhibition, usual class: inhibitors | Plk1 PBD binding of FITC phosphopeptide, fluorescence polarization | hit rate 2.8% among 360,000 | AID 720504, 2013; further: potency means the concentration at half of the fitted maximal effect; series mostly up to about 57 µM; on the % scale 0 is the no-effect control and ±100 the full control effect; nearly all actives have a fitted effect of over 65% in size
HP1b chromo inh: HTS for Inhibitors of HP1-beta Chromodomain Interactions with Methylated Histone Tails. Chromobox protein homolog 1 (Homo sapiens), P83916. AlphaScreen HP1-beta / biotin-H3K9me3 peptide binding. Potency, µM (doses to about 114 µM), inactives show top-dose activity change, negative = inhibition, hits mostly inhibitors. hit rate 0.56% among 390,000; further: potency means the concentration at half of the fitted maximal effect; nearly all actives have a fitted effect of over 70% in size
Target sequence (P83916 whole entry, looked up): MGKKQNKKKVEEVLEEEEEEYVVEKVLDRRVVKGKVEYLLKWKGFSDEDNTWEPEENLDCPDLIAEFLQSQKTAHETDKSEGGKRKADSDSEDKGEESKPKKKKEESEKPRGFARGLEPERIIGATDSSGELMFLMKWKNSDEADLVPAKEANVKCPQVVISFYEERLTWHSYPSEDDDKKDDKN
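Compound inhibition of the preformed complex between 50 nM HP1-beta and 50 nM biotinylated H3K9me3 peptide was read by AlphaScreen. Buffer was PBS pH 7.4 with 0.01% Tween-20. Incubations ran 30 min at room temperature, with 10 ug/mL donor/acceptor beads.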
JMJD2A Tudor: qHTS Assay for Inhibitors of JMJD2A-Tudor Domain; Potency, µM (series often up to 114 µM), inactives show top-dose activity change, negative = inhibition, most hits filed as inhibitors; AlphaScreen JMJD2A-Tudor / H3K4me3 peptide binding; Lysine-specific demethylase 4A (Homo sapiens), O75164; hit rate 4.4% among 390,000; further: potency means the concentration at half of the fitted maximal effect; on the % scale 0 is the no-effect control and ±100 the full control effect; nearly all actives have a fitted effect of over 50% in size
BAZ2B inh: qHTS Assay for Inhibitors of BAZ2B; Bromodomain adjacent to zinc finger domain protein 2B (Homo sapiens), Q9UIF8; AlphaScreen BAZ2B-H3K14Ac peptide displacement; Potency, µM (highest dose often 114 µM), for inactives: at the top dose activity change, negative = inhibition, usual class: inhibitors; hit rate 4.4% among 360,000; AID 504333, 2011; further: potency means the concentration at half of the fitted maximal effect; on the % scale 0 is the no-effect control and ±100 the full control effect; nearly all actives have a fitted effect of over 60% in size
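BAZ2B (50 nM) with biotin-H3(5-23)K14Ac peptide (50 nM) in PBS pH 7.4, 0.01% Tween-20, preformed 30 min, then compound 30 min at room temperature; top concentration 110uM. AlphaScreen streptavidin donor/nickel chelate acceptor beads (10 ug/mL final), 20 min dark, signal read.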
* hit, by the source's call; ? = inconclusive; · = not tested or not shown; [ ] = dose if it differs, or a comment. In the library only some 12% were active in any assay of this set; here they are far more common. Unless noted, the call rests on the fitted dose curve; in most records, active means well fitted curve in the direction sought with a large enough effect; inconclusive means small, poorly fitted or top-dose-only effect, or another doubt; inactive means no such curve, though single readings can be large; an effect the other way counts as inactive or inconclusive.

SMILES | PI5P4Ka inh | G9a block | PLK1 PBD block | HP1b chromo inh | JMJD2A Tudor | BAZ2B inh
COc1cccc(C2C3=C(N=C4SCC(=O)N42)c2ccccc2CC3)c1OC (stereo not drawn) | 0 | -27%[12.7 µM] | -5% | 7% | -27% | -39%
CC(CCl)n1c(=O)c2ccccc2n1C(=O)c1ccccc1 (stereo not drawn) | 4 | · | -15% | · | · | ·
CN1CCN(c2ccc(NC(=O)c3ccc(-c4ccc(Cl)cc4)o3)cc2)CC1 | -12 | · | -3% | -18% | ? | 8.9µM*
CCCN(C1CCS(=O)(=O)C1)S(=O)(=O)c1cc(OC)ccc1OC (stereo not drawn) | 0 | -11%[59 µM] | ? | 49% | -17% | -5%
O=c1cc(CO)oc(CN2CCCC2)c1O | · | 45µM* | 0% | 3% | 89µM* | ?
CC(C)(C)c1cc[n+](-c2[nH]c(=O)sc2/C=N/N=C(\[O-])c2cccnc2)cc1 | -1 | ? | -9% | 37% | -16% | 3%
COc1ccc(/C=C2\SC(=S)N(CCCC(=O)N3CCCCC3CCO)C2=O)cc1 (stereo not drawn) | -6 | -4%[0.0925 µM] | -9% | -24% | 35µM* | 7.9µM*
COc1ccc(-c2nnc3ccc(SC)nn23)cc1 | · | -1% | -4% | 30% | -8% | 4%
CCc1ccc(N/C(SC)=C(/C#N)C(N)=O)cc1 | · | 38%[0.501 µM] | -6% | 21% | -1% | -35%
Nc1n[nH]c(N)c1N=Nc1cccc(F)c1 | -4 | ? | -3% | -17% | ? | 40µM*
COc1cccc(/C=N/n2c(SC)nnc2-c2ccccc2)c1O | -2 | 8.9µM* | -4% | 24% | -31% | ?
CC1(C)Cc2ccccc2/C(=C/C(=O)N2CCCCCC2)N1 | · | 35µM* | -14% | 0% | ? | 56µM*
O=c1[nH]c(-[n+]2ccccc2)c(/C=N/NC([S-])=Nc2ccccc2)s1 | -4 | 22µM* | -20% | -6% | -28% | -38%
CCC1(c2ccc(F)cc2)NC(=O)N(CC(=O)Nc2cccc(S(=O)(=O)N3CCOCC3)c2)C1=O (stereo not drawn) | 0 | · | -4% | 25% | -15% | ·
CCc1ccc(OCC(=O)NNC(=S)NC(=O)C2CCCCC2)c(Br)c1 | -4 | ? | -15% | 9% | ? | -12%
Cc1sc2nc(SCC(=O)NCc3ccco3)n(-c3ccccc3)c(=O)c2c1C | · | 18% | -8% | 19% | -13% | 7%
COc1cccc(C=NN2CCCCCC2)c1OC | 8 | · | -5% | ? | 56µM* | ·
CN(CC(=O)Nc1ccc(N2CCOCC2)cc1)C(=O)c1cc(S(=O)(=O)N(C)C)ccc1Cl | 0 | ? | -9% | 4% | -17% | -19%
CC(C)(C)OC(=O)N1CCC[C@H]1C(=O)NCc1ccc(F)cc1F | 5 | · | -2% | · | · | ·
COc1ccc(C(=O)O)cc1NC(=S)NC(=O)/C=C/c1ccc(C(C)C)cc1 | -9 | ? | ? | 6% | 79µM* | 50µM*
CN(C1CCCCC1)S(=O)(=O)c1ccc2c(c1)CCC(=O)N2 | 2 | 5% | -1% | 21% | -8% | 10%
CC(=O)NC(=O)COC(=O)c1ccc2ncsc2c1 | 2 | 56µM* | -11% | 38% | -15% | 8%
CCOC(=O)CCCCC(=O)c1[nH]c(=O)[nH]c1C[n+]1ccccc1 | · | ? | · | · | · | -8%
CCOC(=O)[C@]12CCCC=C1N(Cc1ccccc1)C(=O)[C@H](CC(=O)N1CCC(c3ccccc3)CC1)C2 | -3 | · | 7% | · | · | ·
